This passage reports growth results from PubChem BioAssay (NCI).

Among the test systems are SK-MEL-2 melanoma; EKVX NSCLC; SN12C renal; UO-31 renal; TK-10 renal; ACHN renal; CAKI-1 renal; A498 renal; CCRF-CEM leukemia; MOLT-4 leukemia; RPMI-8226 leukemia; OVCAR-8 ovarian; OVCAR-5 ovarian; SK-OV-3 ovarian; IGROV1 ovarian; OVCAR-3 ovarian; HS 578T breast; NCI/ADR-RES ovarian; OVCAR-4 ovarian.
Common to all, as to assay: NCI-60 one-dose screen, 48 h (100 = growth as untreated, 0 = no growth, -100 = all killed)
Common to all, as to conditions: 10 µM unless noted

This is part of a sample that, as a whole, favours compounds with a hit. Of some 83,000 tested, about 20% had one in any assay.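 In brief: 96-well plates, 48 h treatment, single concentration, percent growth endpoint.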 Values without a mark were called inactive. Activity calls are given as the source filed them. The calls were made as follows: active = growth percent below 10; inactive = the rest.

In the case of `CN(C)CCC=C1c2ccccc2C(C)(C)c2ccccc21`, the growth with SK-MEL-2 melanoma is 74.4%; in the test on EKVX NSCLC, 110%; in the test on SN12C renal, 71.2%; with UO-31 renal, 58.1%; in the test with TK-10 renal, 98.3%; with ACHN renal it was 90.5%. The growth in the test with CAKI-1 renal is 91.2%; in the test on A498 renal, 91%; in the test on CCRF-CEM leukemia, 49.6%; in the test on MOLT-4 leukemia, 72.9%; in the test with RPMI-8226 leukemia, 0.547% (active); in the test with OVCAR-8 ovarian, 88.9%. The growth in the test with OVCAR-5 ovarian was 59.4%; in the test on SK-OV-3 ovarian it was 99.7%; with IGROV1 ovarian, 61.3%; with OVCAR-3 ovarian, 80.1%; in the test with HS 578T breast, 50.8%; with NCI/ADR-RES ovarian it was 77.6%.
Regarding `COC(=O)c1ccc(CSc2nnc(-c3c(C)nc4ccc(C)cn34)o2)cc1`, the growth with SK-MEL-2 melanoma is 105%; in the test with EKVX NSCLC, 102%; in the test with SN12C renal, 99.2%; with UO-31 renal, 85.9%; in the test on TK-10 renal, 113%; in the test on ACHN renal, 98.3%. The growth in the test on CAKI-1 renal is 92.9%; in the test on A498 renal it was 93.5%; with CCRF-CEM leukemia it was 106%; with MOLT-4 leukemia, 94.4%; in the test on RPMI-8226 leukemia, 88.4%; with OVCAR-8 ovarian, 103%. Moreover, the growth in the test on OVCAR-5 ovarian was 106%; in the test with OVCAR-4 ovarian it was 94%; in the test on IGROV1 ovarian, 109%; with OVCAR-3 ovarian, 119%; with HS 578T breast, 105%; in the test on NCI/ADR-RES ovarian, 89.7%.
Regarding `O=C1Nc2ccc(F)cc2C12Nc1cc(Cl)ccc1S2` (centres undefined), the growth in the test with SK-MEL-2 melanoma was 157%; in the test with EKVX NSCLC, 89.2%; with SN12C renal it was 97.9%; in the test with UO-31 renal, 80.4%; in the test with TK-10 renal it was 188%; with ACHN renal, 99.8%. Besides, the growth in the test on CAKI-1 renal was 55.2%; in the test on A498 renal, 89.2%; with CCRF-CEM leukemia it was 76.4%; in the test on MOLT-4 leukemia it was 74.5%; in the test with RPMI-8226 leukemia, 32.9%; in the test with OVCAR-8 ovarian it was 96.9%. In addition, the growth with OVCAR-5 ovarian was 121%; in the test with OVCAR-4 ovarian, 77.9%; with SK-OV-3 ovarian it was 83.8%; with OVCAR-3 ovarian, 82.8%; in the test with HS 578T breast, 94.4%; in the test on NCI/ADR-RES ovarian, 93.4%.
Consider `COc1cccc2c1C(=O)c1c(O)c3c(c(O)c1C2=O)CC(O)(/C(C)=N/NC(=O)CCCCC(=O)N/N=C(\C)C1(O)Cc2c(O)c4c(c(O)c2C(OC2CC(N)C(O)C(C)O2)C1)C(=O)c1c(OC)cccc1C4=O)CC3OC1CC(N)C(O)C(C)O1` (centres undefined), for which the growth in the test on SK-MEL-2 melanoma is -56.9% [5 µM] (active); with EKVX NSCLC it was -16.2% [5 µM] (active); in the test on SN12C renal, -2.85% [5 µM] (active); in the test on UO-31 renal, -16.9% [5 µM] (active); in the test with TK-10 renal, -29.5% [5 µM] (active); in the test with ACHN renal, -33.6% [5 µM] (active). Also, the growth in the test with CAKI-1 renal is -40% [5 µM] (active); with A498 renal it was -84.5% [5 µM] (active); in the test with CCRF-CEM leukemia, -26.4% [5 µM] (active); with MOLT-4 leukemia, -46.8% [5 µM] (active); in the test on RPMI-8226 leukemia, -66% [5 µM] (active); in the test with OVCAR-8 ovarian, 5% [5 µM] (active). Further, the growth in the test on OVCAR-5 ovarian was 7.09% [5 µM] (active); with OVCAR-4 ovarian, -9.94% [5 µM] (active); in the test with SK-OV-3 ovarian it was -7% [5 µM] (active); in the test with OVCAR-3 ovarian, -37.2% [5 µM] (active); with HS 578T breast, -40.4% [5 µM] (active); with NCI/ADR-RES ovarian it was 75.6% [5 µM].
Regarding `COc1ccc2c(c1)O/C(=C\c1cccc(OCC(=O)Nc3nc(C)c(C)s3)c1)C2=O`, the growth with SK-MEL-2 melanoma was 89.3%; in the test on EKVX NSCLC, -13.4% (active); with SN12C renal, 33.8%; with UO-31 renal, -74.9% (active); in the test with TK-10 renal, 111%; in the test with ACHN renal, 98.7%. The growth in the test on CAKI-1 renal was -82.7% (active); in the test with A498 renal it was 114%; in the test on CCRF-CEM leukemia, -66.8% (active); with MOLT-4 leukemia it was 19.2%; in the test with RPMI-8226 leukemia, -59.8% (active); in the test with OVCAR-8 ovarian it was 15.1%. For the same compound, the growth was 12.7% in the test on OVCAR-5 ovarian; 67.8% in the test on OVCAR-4 ovarian; 101% in the test with SK-OV-3 ovarian; -33.1% (active) in the test on OVCAR-3 ovarian; 42.9% in the test on HS 578T breast; -10.7% (active) in the test on NCI/ADR-RES ovarian.
With `O=c1c2c3c(sc2n2c(-c4cn(-c5ccccc5)nc4-c4ccc(Cl)cc4)nnc2n1Cc1ccccc1)CCCC3`, the growth in the test on SK-MEL-2 melanoma was 97.8%; with EKVX NSCLC, 87.1%; in the test on SN12C renal, 91.2%; in the test with UO-31 renal it was 4.67% (active); with TK-10 renal, 107%; with ACHN renal, 99.2%. Besides, the growth with CAKI-1 renal is 100%; in the test on A498 renal, 100%; in the test on CCRF-CEM leukemia, 81.1%; in the test with MOLT-4 leukemia, 85.4%; in the test on RPMI-8226 leukemia, 94.1%; in the test on OVCAR-8 ovarian, 97.1%. Moreover, the growth with OVCAR-5 ovarian was 103%; in the test with OVCAR-4 ovarian, 95.5%; in the test on SK-OV-3 ovarian, 109%; with OVCAR-3 ovarian, 103%; in the test with HS 578T breast it was 96.9%; in the test on NCI/ADR-RES ovarian it was 101%.
Turning to `CC1=C(SCCC(=O)OC(C[Se]C2=C(C)C(=O)c3ccccc3C2=O)C(=O)NCCCCCC(=O)OCc2ccccc2)C(=O)c2ccccc2C1=O` (centres undefined), the growth with SK-MEL-2 melanoma is 23.3%; in the test on EKVX NSCLC it was 55.8%; with SN12C renal, 38.4%; with UO-31 renal it was 25.3%; in the test with TK-10 renal, 114%; with ACHN renal, 36.4%. Further, the growth with CAKI-1 renal was 90.8%; with A498 renal, 70.8%; with CCRF-CEM leukemia, 10.8%; in the test with MOLT-4 leukemia it was 10.9%; in the test on RPMI-8226 leukemia, 30.2%; with OVCAR-8 ovarian it was 39%. Moreover, the growth in the test with OVCAR-5 ovarian is 44.6%; with OVCAR-4 ovarian, 53.2%; with SK-OV-3 ovarian, 32.7%; with IGROV1 ovarian, 25%; in the test with HS 578T breast it was 34%; in the test on NCI/ADR-RES ovarian, 21.1%.
For the compound `Cc1nn(-c2ccccc2)c(Cl)c1/C=C(/NC(=O)c1ccccc1)c1nc2ccccc2[nH]1`, the growth is 111% with SK-MEL-2 melanoma; 94.4% with EKVX NSCLC; 91.2% in the test with SN12C renal; 80.2% with UO-31 renal; 106% in the test with TK-10 renal; 92.4% in the test on ACHN renal. The growth was 84.1% with CAKI-1 renal; 88.2% in the test on A498 renal; 86.5% in the test on CCRF-CEM leukemia; 79.9% in the test with MOLT-4 leukemia; 91.6% with RPMI-8226 leukemia; 102% in the test with OVCAR-8 ovarian. Moreover, the growth with OVCAR-5 ovarian is 101%; with SK-OV-3 ovarian, 95.4%; in the test on IGROV1 ovarian it was 96.8%; in the test with OVCAR-3 ovarian, 120%; with HS 578T breast, 115%; in the test with NCI/ADR-RES ovarian, 101%.
